The source of these data is PubChem BioAssay AID371 (SRMLSC, 2006).

Values joined by “and” are separate entries in the source; they are usually repeats but may differ in a detail not shown here. Identical values can stand only once. Hit rate of the full screen: of about 3,300 compounds, about 280 (8.5%) were called active. The sample holds actives, similar compounds and a random draw of the others, so the mix is not that of the screen. Unmarked numbers belong to inactive results.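 How the source made its calls: active means mean growth inhibition over the two runs of 50% or more; inactive means mean growth inhibition under 50%.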

This assay in a line: A549 NSCLC cell proliferation inhibitors – ATP luminescence, human non-small cell lung line, primary screen (AID 371).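 Further: compound exposure lasted 72 h before the ATP read; 0% = untreated cell signal and 100% = no luminescence left.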 The conditions noted are these: at 10 µM, hits give high values.
In the case of `CCSc1nnc(NC(=O)NCC(F)(F)F)s1`, the growth inhibition is -0.28%.

As for `COc1ccc(C2=Nn3c(nnc3-c3ccccn3)SC2)cc1`, the growth inhibition is 50.1% (active).

With `Cc1cc(-c2cc(-c3ccc(Cl)cc3)nc(N)c2C#N)co1`, the growth inhibition is 30.1%.

Turning to `CCN(CC)c1ncc(C)c(=O)[nH]1`, the growth inhibition was -0.05%.

`CC(=O)Nc1ccc(OC(=O)CC2SC(=O)NC2=O)cc1` (stereo not given): the growth inhibition was 1.99%.

For `COCc1[nH]nc2c1C(c1cccc(OC)c1)C(C#N)=C(N)O2` (stereo not given), the growth inhibition is 8.14%.

For `CNCCCN1c2ccccc2CCc2ccccc21`, the growth inhibition was 39.1%.

For the compound `CCOc1ccc(C2C(C#N)=C(N)Oc3cc(C)n(CCN4CCOCC4)c(=O)c32)cc1OCC` (stereo not given), the growth inhibition was 1.16%.

Consider `Oc1c(C=NCc2ccncc2)sc2ccccc12`, for which the growth inhibition was 3.71%.

Regarding `CC(C)NCC(O)COc1ccc(CCOCC2CC2)cc1` (stereo not given), the growth inhibition was -0.79%.

As for `CCOC(=O)c1ccc(N=Cc2nc(-c3ccccc3)oc2OC(C)=O)cc1`, the growth inhibition was 55.3% (active).

For `CCOc1cccc(-c2nnc3sc(COc4ccccc4)nn23)c1`, the growth inhibition was 3.57%.

`COC(=O)c1ccc(C(=O)OC)c(NC(=O)c2cc3ccccc3o2)c1`: the growth inhibition was 5.58%.

Regarding `COc1ccc(/C(O)=C2/C(=O)C(=O)N(CCCN(C)C)C2c2ccco2)cc1Cl` (stereo not given), the growth inhibition is 3.4%.

For `CN(C)[C@@H]1C(=O)C(C(N)=O)=C(O)[C@@]2(O)C(=O)C3=C(O)c4c(O)ccc(Cl)c4[C@@H](O)[C@H]3C[C@@H]12`, the growth inhibition is 45.2%.

With `COc1ccc(/C(O)=C2/C(=O)C(=O)N(CCN3CCOCC3)C2c2ccccn2)cc1` (stereo not given), the growth inhibition is 7.6%.

Consider `C=CCOC(=O)C(C#N)c1nc2ccccc2nc1N1CCC(C(=O)OCC)CC1` (stereo not given), for which the growth inhibition is 45.6%.

Take `CC(C)c1nc2sc3c(c2c(=O)o1)CCCC3`: the growth inhibition is 0.69%.

In the case of `OCCNc1ncnc2c1c(-c1ccccc1)c(-c1ccccc1)n2Cc1ccco1`, the growth inhibition was 53.2% (active).

Turning to `O=C1OC(Nc2ccc(Br)cc2F)c2ccccc21` (stereo not given), the growth inhibition is 3.02%.

`COc1ccc(OC)c2c(N)c(C#N)c(C(F)(F)C(F)(F)F)nc12`: the growth inhibition is 2.04%.

Take `COCCCNC(=O)c1c(N)n(/N=C/c2cccs2)c2nc3ccccc3nc12`: the growth inhibition is 17%.

Take `Cn1c(NCc2cccnc2)nc2c1c(=O)n(Cc1ccccc1F)c(=O)n2C`: the growth inhibition was 18.8%.

In the case of `CCCCOc1ccc(CN(C)c2ncnc(N)n2)cc1`, the growth inhibition is 51.9% (active).

For `CC1(C)Cc2c(c(N3CCOCC3)nc3snc(Br)c23)CO1`, the growth inhibition is 16%.

For the compound `CCOC(=O)CCCCC(=O)NC(CO)C(=O)NC` (stereo not given), the growth inhibition is -2.55%.

Take `Nc1nnc(Cc2ccc(Cl)c(Cl)c2)s1`: the growth inhibition is 18.2%.

On to `Cc1ccc(-n2ncc3c(NCc4cccnc4)ncnc32)c(C)c1`, for which the growth inhibition was 30.4%.

Take `COCCn1c(N)c(C(=O)NCC2CCCO2)c2nc3ccccc3nc21` (stereo not given): the growth inhibition was 23.5%.

In the case of `Cc1ccc2[nH]c3c(N4CCCCCC4)ncnc3c2c1`, the growth inhibition is 72.1% (active).

`Cc1ccc(N2C(=O)C3ON(c4ccccc4)C(c4ccncc4)C3C2=O)cc1` (stereo not given): the growth inhibition was 7.22%.

With `CCCCOc1cc(C(=O)NCCN(CC)CC)c2ccccc2n1`, the growth inhibition is 81.4% (active) and 70.4% (active).

With `O=C(CC(c1ccc(F)cc1)c1ccco1)N1CCCC1` (stereo not given), the growth inhibition is 7.48%.

Consider `Cc1cccc(C)c1NC(=O)C1CCCCN1C` (stereo not given), for which the growth inhibition was -1.85%.

As for `Cc1[nH]nc2c1C(CCc1ccccc1)C(C#N)=C(N)O2` (stereo not given), the growth inhibition is 0.1%.
